Measurements: PubChem BioAssay (NCI)
Compounds without any hit were thinned out: in the full panel of roughly 79,000, 15% have a hit. A number with no mark means an inactive call. Calls of active or inactive are those of the source. Cut-off read from the data, not from the text of the source: active = growth inhibition above about 70%; inactive = the rest.

Assays:
[1] = NCI Yeast Anticancer Drug Screen. Data for the rad50 strain (AID 155);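 note: 0% = growth of vehicle-only cultures of the same strain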; conditions: S. cerevisiae rad50 strain growth inhibition, active compounds read high
In short: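 Inhibition values express reduced yeast growth in compound-treated cultures relative to vehicle-treated controls.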

[2] = NCI Yeast Anticancer Drug Screen. Data for the mec2-1 strain (AID 157); conditions: S. cerevisiae mec2-1 strain, active compounds read high
In short: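 Readout is yeast growth inhibition, normalised to vehicle-treated controls, in the mec2-1 strain exposed to compound.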

[3] = NCI Yeast Anticancer Drug Screen. Data for the sgs1 mgt1 strain (AID 161);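 note: 0% = growth of cultures given vehicle only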; conditions: S. cerevisiae sgs1 mgt1 strain, active compounds read high
In short: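 Percent growth inhibition was derived by comparing compound-exposed mutant yeast with vehicle-exposed cultures. The strain carries alterations in DNA damage repair.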

[4] = NCI Yeast Anticancer Drug Screen. Data for the cln2 rad14 strain (AID 165);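 note: 0% = growth equal to vehicle treated cultures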; conditions: S. cerevisiae cln2 rad14 strain, active compounds read high
In short: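 Relative to vehicle controls, growth inhibition of compound-treated cln2 rad14 yeast was recorded.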

[5] = NCI Yeast Anticancer Drug Screen. Data for the bub3 strain (AID 167); conditions: S. cerevisiae bub3 mutant strain, active compounds read high
In short: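 Steps: expose the mutant yeast strain to compound; grow alongside vehicle-treated cultures; measure growth; express inhibition against the vehicle cultures.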

[6] = NCI Yeast Anticancer Drug Screen. Data for the mlh1 rad18 strain (AID 175); conditions: S. cerevisiae mlh1 rad18 strain growth inhibition, active compounds read high
In short: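 Test agents were incubated with a yeast strain of defined genotype (DNA damage repair defect). Inhibition of growth was derived by comparison with vehicle-exposed cultures.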

[7] = at 5.0 µM (retest, dose inferred, filed as 0.5)
[8] = at 50.0 µM (retest, dose inferred, filed as 5.0)

| SMILES | growth inhibition [1, 7] | growth inhibition [1, 8] | growth inhibition ([1]; at 50.0 µM) | growth inhibition [2, 7] | growth inhibition [2, 8] | growth inhibition ([2]; at 50.0 µM) | growth inhibition [3, 7] | growth inhibition [3, 8] | growth inhibition ([3]; at 50.0 µM) | growth inhibition [4, 7] | growth inhibition [4, 8] | growth inhibition ([4]; at 50.0 µM) | growth inhibition [5, 7] | growth inhibition [5, 8] | growth inhibition ([5]; at 50.0 µM) | growth inhibition [6, 7] | growth inhibition [6, 8] | growth inhibition ([6]; at 50.0 µM) |
| --- | --- | --- | --- | --- | --- | --- | --- | --- | --- | --- | --- | --- | --- | --- | --- | --- | --- | --- |
| Cc1cc(SC#N)cc(C)c1O | 6% | 65% | 82% (active) | -3% | 47% | 63.1% | -1% | 45% | 74% (active) | 32% | 69% | 49% | -4% | 63% | 78.9% (active) | -5% | 81% (active) | 83.5% (active) |
| Oc1ccc(-c2ccccc2)cc1Br | 14% | 99% (active) | 99.4% (active) | 3% | 100% (active) | 99.7% (active) | 1% | 99% (active) | 99.5% (active) | -9% | 99% (active) | 98.5% (active) | -3% | 99% (active) | 99.5% (active) | 9% | 99% (active) | 99.5% (active) |
| COC(=O)c1[nH]cnc1/N=N/N(C)C | 98% (active) | 98% (active) | 98.8% (active) | 99% (active) | 99% (active) | 98.9% (active) | 99% (active) | 99% (active) | 99.5% (active) | 99% (active) | 98% (active) | 99% (active) | 49% | 49% | 98.8% (active) | 98% (active) | 99% (active) | 99.3% (active) |
| CC(=O)Nc1ccc(-c2cnc3ccccc3c2)cc1 | 5% | 29% | 14.2% | -13% | 15% | 6.2% | 8% | 18% | 4.25% | -5% | -6% | 36.5% | -5% | -1% | 11.2% | 17% | 29% | 9.15% |
| c1ccc2c(c1)[nH]c1cc3ccncc3cc12 | -45% | 90% (active) | 79.3% (active) | -30% | 29% | 46.9% | -24% | 52% | 45.6% | -13% | 42% | 34.7% | -49% | 51% | 34.5% | -75% | 56% | 61.7% |
| Cc1ccc(S(=O)(=O)N(c2ccccc2-c2ccccc2)C(C)C(=O)O)cc1 (centres undefined) | 2% | 67% | 92.3% (active) | 13% | 80% (active) | 88.3% (active) | 20% | 62% | 96% (active) | 3% | 76% (active) | 91.5% (active) | 4% | 66% | 82.5% (active) | 5% | 87% (active) | 94.3% (active) |
| O=C1C2=C(Nc3cc([N+](=O)[O-])ccc3N2)OC1c1c2ccccc2cc2ccccc12 (centres undefined) | 89% (active) | 98% (active) | 93.5% (active) | 70% (active) | 99% (active) | 66.4% | 70% (active) | 99% (active) | 96% (active) | 62% | 98% (active) | 35.5% | 34% | 99% (active) | 78.4% (active) | 92% (active) | 99% (active) | 93.6% (active) |
| C(=N\Nc1ccc2ccccc2n1)/c1ccccn1.CC(=O)[O-].CC(=O)[O-].[Zn+2] | -4% | 2% | 16.7% | 2% | -2% | 39.3% | -3% | -3% | 84.3% (active) | -3% | 0% | -19.6% | -1% | -1% | 18.3% | 2% | 0% | 57.4% |
| Nc1nc2nn(-c3ccc(C(=O)O)cc3)nc2c(=O)[nH]1 | 2% | 9% | 16.6% | 3% | 1% | 30.8% | -4% | 3% | 9.3% | 4% | 1% | -7.05% | -2% | -3% | 39.8% | 3% | 9% | 67.9% |
| CCOC(=O)/C(=C\c1ccc(-c2ccccc2)cc1)C(C)=O | 0% | 93% (active) | 67.1% | -27% | 95% (active) | 73.5% (active) | 21% | 92% (active) | 81.2% (active) | 1% | 85% (active) | 45.5% | 16% | 96% (active) | 66.9% | -27% | 94% (active) | 76.6% (active) |
| [N-]=[N+]=Nc1c(Cc2ccccc2)c(=O)oc2ccccc12 | 15% | 73% (active) | 65.3% | -8% | 58% | 73.9% (active) | 3% | 73% (active) | 75.7% (active) | 11% | 35% | 58.8% | -17% | 87% (active) | 77.7% (active) | -3% | 82% (active) | 66.9% |
| O=C1C(c2c[nH]c3ccc(Br)cc23)=Nc2ccc(Br)cc21 | -1% | 2% | 88% (active) | 3% | 21% | 75.8% (active) | -20% | -32% | 85.5% (active) | -6% | -18% | 88.8% (active) | -4% | -2% | 82.2% (active) | 7% | 25% | 73.4% (active) |
| CC(NNC(=S)N1CC2CCC(CC2)C1)c1cc2ccccc2cn1 (centres undefined) | 97% (active) | 97% (active) | 96.9% (active) | 97% (active) | 99% (active) | 97.4% (active) | 98% (active) | 99% (active) | 94.5% (active) | 72% (active) | 61% | 92.6% (active) | 98% (active) | 99% (active) | 98.2% (active) | 98% (active) | 99% (active) | 98% (active) |
| O=[N+]([O-])c1ccc(C2=CSc3ccccc3N2)cc1 | -17% | 6% | 49.7% | -30% | -5% | 59.4% | -11% | -7% | 58% | 11% | 25% | 22.9% | -16% | 19% | 73.4% (active) | -43% | 31% | 58.2% |
| CCCC(=O)NC1=C(Cl)C(=O)c2ccccc2C1=O | 100% (active) | 99% (active) | 91.8% (active) | 100% (active) | 100% (active) | 92.5% (active) | 100% (active) | 100% (active) | 92.5% (active) | 90% (active) | 99% (active) | 91.5% (active) | 100% (active) | 99% (active) | 89.7% (active) | 101% (active) | 99% (active) | 87.5% (active) |
| O=C(C(Oc1ccc(Cl)cc1)Oc1ccc(Cl)cc1)N(O)c1ccccc1OCc1ccccc1 | 14% | 49% | 66.8% | 3% | 39% | 63% | 18% | 45% | 69.5% | -13% | 49% | 53.6% | 6% | 57% | 47.9% | 11% | 45% | 71.5% (active) |
| NC(=O)NN=C1CSSC1 | 7% | 48% | 96.2% (active) | 4% | 23% | 76.5% (active) | 3% | 34% | 58% | -9% | -6% | -3.8% | 1% | 2% | 77.8% (active) | -1% | 72% (active) | 94.2% (active) |
| Cc1[nH]c2ccccc2c1C(c1ccccc1)c1c(C)[nH]c2ccccc12 | 2% | 92% (active) | 71.6% (active) | 1% | 98% (active) | 83% (active) | 10% | 97% (active) | 87.2% (active) | 0% | 97% (active) | 81% (active) | -1% | 97% (active) | 83.5% (active) | 20% | 97% (active) | 94.7% (active) |
